Where a name gives a salt, the structure may show the parent alone.
Tested on: HL-1
Assay: relative cell viability (CellTiter-Glo) vs DMSO control (% of DMSO control); higher = more viable cells
How it was run: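 HL-1 mouse atrial cardiomyocytes were seeded into 384-well plates at 1000 cells per well along with compounds at 40, 200, 1000 or 5000 nM in 0.01% DMSO. After one day, the cells were moved to a hypoxic workstation (1% O2) for 48 h and then reoxygenated for 24 h in a normal incubator, while others remained in normoxia for the same period. Cell viability was measured by CellTiter-Glo luminescence and normalised to vehicle-treated control cells.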

[1] = oxygen condition: hypoxia 48 h (1% O2) + reoxygenation 24 h, 40 nM
[2] = oxygen condition: hypoxia 48 h (1% O2) + reoxygenation 24 h, 200 nM
[3] = oxygen condition: hypoxia 48 h (1% O2) + reoxygenation 24 h, 1000 nM
[4] = oxygen condition: hypoxia 48 h (1% O2) + reoxygenation 24 h, 5000 nM
[5] = oxygen condition: normoxia 72 h, 40 nM
[6] = oxygen condition: normoxia 72 h, 200 nM
[7] = oxygen condition: normoxia 72 h, 1000 nM
[8] = oxygen condition: normoxia 72 h, 5000 nM

SMILES	relative cell viability [1]	relative cell viability [2]	relative cell viability [3]	relative cell viability [4]	relative cell viability [5]	relative cell viability [6]	relative cell viability [7]	relative cell viability [8]
CCCCc1ncc(/C=C(\Cc2cccs2)C(=O)O)n1Cc1ccc(C(=O)O)cc1 [Eprosartan Mesylate]	96.2	101	103	104	107	102	102	105
O=C1c2c(O)ccc(O)c2C(=O)c2c(NCCNCCO)ccc(NCCNCCO)c21 [Mitoxantrone Hydrochloride]	4.78	4.55	5.93	3.1	4.75	4.41	3.59	3.38
CC[C@@H](CO)NCCN[C@@H](CC)CO [Ethambutol HCl]	100	93.4	102	112	90.2	91.3	102	3.47
CCCCOc1cc(C(=O)OCCN(CC)CC)ccc1N [Oxybuprocaine HCl]	106	106	108	108	103	102	113	112
C[C@]12CC[C@@H]3c4ccc(O)cc4CC[C@H]3[C@@H]1CC[C@@H]2O [Estradiol]	105	98.2	100	94	101	103	100	100
CN1CCCCC1CCN1c2ccccc2Sc2ccc([S+](C)[O-])cc21 (centres undefined) [Mesoridazine Besylate]	108	106	105	113	97	102	117	115
CC(CCc1ccc(O)cc1)NCC(O)c1ccc(O)cc1 (centres undefined) [Ractopamine HCl]	103	100	108	60.4	98.9	104	106	106
CN(C)CCOc1ccc(/C(=C(/CCCl)c2ccccc2)c2ccccc2)cc1 [Toremifene Citrate]	104	103	108	108	103	99.5	105	108
C[C@]12C=CC(=O)N[C@@H]1CC[C@@H]1[C@@H]2CC[C@]2(C)[C@@H](C(=O)Nc3cc(C(F)(F)F)ccc3C(F)(F)F)CC[C@@H]12 [Dutasteride]	104	106	109	108	105	106	113	99.6
Cc1c(O)c(=O)ccn1C [Deferiprone]	108	102	102	112	100	102	107	111
Nc1ccn([C@@H]2O[C@H](CO)[C@@H](O)C2(F)F)c(=O)n1 [Gemcitabine]	3.81	3.59	4.33	3.65	3.56	3.5	3.75	3.7
O=C(O[C@H]1CN2CCC1CC2)N1CCc2ccccc2[C@@H]1c1ccccc1 [Solifenacin succinate]	110	111	115	106	104	112	105	113
COc1cccc2c1C(=O)c1c(O)c3c(c(O)c1C2=O)C[C@@](O)(C(C)=O)C[C@@H]3O[C@H]1C[C@H](N)[C@H](O)[C@H](C)O1 [Daunorubicin HCl]	56.7	30.5	17.2	2.34	62.6	29.6	10.3	2.68
CCN(CC)C(=O)/C(C#N)=C/c1cc(O)c(O)c([N+](=O)[O-])c1 [Entacapone]	101	105	103	108	100	111	103	114
C[C@]12CCC(=O)C=C1[C@@H]1C[C@@H]1[C@H]1[C@@H]3[C@@H]4C[C@@H]4[C@@]4(CCC(=O)O4)[C@@]3(C)CC[C@@H]12 [Drospirenone]	104	104	109	105	103	112	100	104
Cc1ccc(Nc2nccc(N(C)c3ccc4c(C)n(C)nc4c3)n2)cc1S(N)(=O)=O [Pazopanib HCl]	94.1	106	105	109	103	113	104	109
O=NO [Sodium nitrite]	109	110	116	122	109	116	107	114
CC(C)CC(N)=O [Isovaleramide]	96.1	91.3	96.4	112	96.3	90.2	87.8	104
Cc1nc2n(c(=O)c1CCN1CCC(c3noc4cc(F)ccc34)CC1)CCCC2O (centres undefined) [Paliperidone]	106	107	106	104	104	109	105	118
COc1c2ccoc2cc2oc(=O)ccc12 [Bergapten]	101	104	107	109	99.2	96.6	109	103
Nc1ncn([C@@H]2O[C@H](CO)[C@@H](O)[C@H]2O)c(=O)n1 [Azacitidine]	105	101	102	83	98.6	103	90.1	84.5
CCOC(=O)C1=C(COCCN)NC(C)=C(C(=O)OC)C1c1ccccc1Cl (centres undefined) [Amlodipine besylate]	88	102	102	105	103	105	106	102

SMILES	relative cell viability [1]	relative cell viability [2]	relative cell viability [3]	relative cell viability [4]	relative cell viability [5]	relative cell viability [6]	relative cell viability [7]	relative cell viability [8]
CCCNC(C)C(=O)Nc1ccccc1C (centres undefined) [Prilocaine]	96.7	101	105	104	92.2	92.1	92.3	97.4
CC(=O)OCC(=O)[C@H]1CC[C@H]2[C@@H]3CCC4=CC(=O)CC[C@]4(C)[C@H]3CC[C@]12C [Deoxycorticosterone acetate]	103	99.4	101	108	95.4	103	102	107
CC1=C(/C=C/C(C)=C/C=C/C(C)=C\C(=O)O)C(C)(C)CCC1 [Isotretinoin]	103	102	105	111	116	104	107	112
CCc1c2c(nc3ccc(OC(=O)N4CCC(N5CCCCC5)CC4)cc13)-c1cc3c(c(=O)n1C2)COC(=O)[C@]3(O)CC [Irinotecan HCl Trihydrate]	89	95.6	64.6	40.2	99	83.5	62.5	40.2
Nc1[nH]cnc2ncnc1-2 [Adenine]	101	97.9	98.1	109	102	95.5	98.6	106
CN(C)CCc1c[nH]c2ccc(CS(=O)(=O)N3CCCC3)cc12 [Almotriptan malate]	98	99	97.6	91.9	98.2	103	102	52.1
COC(=O)C1=C(C)NC(C)=C(C(=O)OC)C1c1ccccc1[N+](=O)[O-] [Nifedipine]	96.4	77.6	85.4	63.7	105	80.7	75.6	59
COc1ccc(CN(CCN(C)C)c2ccccn2)cc1 [Pyrilamine Maleate]	102	99.1	101	112	99.5	106	99.9	124
Cc1ncc(CO)c(CO)c1O [Pyridoxine hydrochloride]	102	101	103	109	99.7	100	103	114
COc1cc(Nc2c(C#N)cnc3cc(OCCCN4CCN(C)CC4)c(OC)cc23)c(Cl)cc1Cl [Bosutinib]	103	104	107	121	110	125	107	116
CCOC(=O)[C@H](CCc1ccccc1)N[C@H]1CCc2ccccc2N(CC(=O)O)C1=O [Benazepril hydrochloride]	102	102	103	109	101	109	108	109
CCCN[C@H]1CCc2nc(N)sc2C1 [Pramipexole dihydrochloride monohydrate]	103	98.2	99.8	107	99	105	101	110
CCCCN(CCCC)CCCOC(=O)c1ccc(N)cc1 [Butacaine]	103	101	106	106	103	92.7	102	104
CCOC(=O)[C@H](CCc1ccccc1)N[C@H]1CS[C@H](c2cccs2)CN(CC(=O)O)C1=O [Temocapril HCl]	102	102	104	112	104	77.1	102	110
CN1C(CCl)Nc2cc(Cl)c(S(N)(=O)=O)cc2S1(=O)=O (centres undefined) [Methyclothiazide]	106	98.5	105	110	108	106	109	115
Cc1ccc(O)c([C@H](CCN(C(C)C)C(C)C)c2ccccc2)c1 [Tolterodine tartrate]	108	105	102	109	104	112	107	110
Cc1ccc(C(=O)c2cc(O)c(O)c([N+](=O)[O-])c2)cc1 [Tolcapone]	101	100	103	116	98.4	102	103	113
COC(=O)[C@@H]1CC2=CC(=O)CC[C@]2(C)[C@@]23O[C@@H]2C[C@@]2(C)[C@@H](CC[C@@]24CCC(=O)O4)[C@H]13 [Eplerenone]	102	103	101	103	107	107	108	104
O=C(NCCO[N+](=O)[O-])c1cccnc1 [Nicorandil]	101	105	108	102	104	98.1	99.2	102
CCCN(CCC)CCc1cccc2c1CC(=O)N2 [Ropinirole HCl]	109	117	106	114	107	104	107	110
CCCC(=O)O[C@]1(C(=O)COC(C)=O)CC[C@H]2[C@@H]3C[C@H](F)C4=CC(=O)C=C[C@]4(C)[C@@]3(F)[C@@H](O)C[C@@]21C [Difluprednate]	83.3	93.3	92.2	102	90.8	89	94.4	102

From the supplement of paper PMC8371130
